Assay results as given in PubChem BioAssay (NCATS).
Records with an inconclusive call do not appear. Calls of active or inactive are those of the source. Unless noted, calls come from the whole dose curve; as a rule, active = well fitted curve in the direction sought with a large enough effect; inconclusive = small, poorly fitted or top-dose-only effect, or another doubt; inactive = no such curve, though single readings can be large; an effect the other way counts as inactive or inconclusive.

Legend:
[1] = qHTS for differential inhibitors of proliferation of Plasmodium falciparum line HB3 (AID 1886); conditions: Potency: Plasmodium falciparum HB3 proliferation inhibition;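 note: parasites grown with compound for 72 h before SYBR Green readout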
[2] = molecular target: Ferritin light chain (Equus caballus) (UniProt P02791); assay: qHTS Validation Assay for Identification of Novel General Anesthetics (AID 2323); note: series mostly up to about 77 µM
In short: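 Competitive displacement of the profluorescent anesthetic 1-AMA (50% saturated, PBS) from 10 uM apoferritin, 10 min, room temperature. Activity is normalized 380/535 nm fluorescence; concentration-response fitted with a four-parameter Hill equation.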

[3] = molecular target: ATP-dependent DNA helicase Q1 (Homo sapiens) (UniProt P46063); assay: qHTS Validation Assay for Inhibitors of RecQ-Like Dna Helicase 1 (RECQ1) (AID 2353)
In short: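 50 nM RECQ1T1 preincubated 15 min with compound in Tris pH 8.0 buffer with MgCl2, DTT, Tween-20 and 2.5 ug/ml poly(dI-dC); started with 200 nM TAMRA/BHQ-2 forked duplex and 2 mM ATP. Unwinding read as fluorescence (525/598 nm), two reads 2 h apart.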

[4] = Cytometric Cell-Based qHTS for Inhibitors of the mTORC1 Signaling Pathway in MEF (Tsc2-/-, p53-/-) Cells (AID 2660);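 note: percent of cells above a phospho-rpS6 to PI ratio cutoff in each well; series mostly up to about 38 µM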
In short: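 Immunofluorescence qHTS of rpS6 Ser235/236 phosphorylation: MEFs (Tsc2-/-, p53-/-) treated 24 h, 37 C, in DMEM + 10% FBS. Alexa-488 signal normalized to PI count, referenced to rapamycin (7.5 nM) and DMSO; PI cell number recorded for viability.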

[5] = High Content Imaging Cell-Based qHTS for Inhibitors of the mTORC1 Signaling Pathway in MEF (Tsc2-/-, p53-/-) Cells (AID 2666);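 note: percent of cells scored positive for phospho-rpS6 Ser235/236 immunostaining by imaging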
In short: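 Read-out: % positive cells per well, with thresholds from highest- and lowest-signal wells, based on phospho-rpS6 (Ser235/236) intensity normalized to Hoechst nuclear stain. Cells: Tsc2-/-, p53-/- MEFs carrying empty vector; compound 24 hrs, 37 degree Celsius.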

[6] = High Content Imaging Cell-Based qHTS for Inhibitors of the mTORC1 Signaling Pathway in MEF Cells (AID 2667); note: potency is the fitted concentration of half-maximal effect
In short: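 MEF (Tsc2-/-, p53-/-, WT Tsc2 re-expressed); cpd 24 h, 37 °C; PFA fix; Alexa-488 anti-p-rpS6 Ser235/236, PI, Hoechst; IN Cell imaging; Hoechst/Alexa-488 intensity ratio; % active cells, thresholds set from rapamycin and DMSO wells.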

[7] = Cytometry Cell-Based qHTS for Inhibitors of the mTORC1 Signaling Pathway in MEF cells (AID 2668);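 note: Tsc2-/- p53-/- mouse embryonic fibroblasts stably re-expressing wild-type Tsc2; percent cells positive for phospho-rpS6 Ser235/236 relative to propidium iodide stain; series mostly up to about 38 µM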
In short: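 Phospho-rpS6 (Ser235/236) immunofluorescence over PI signal, scored as % positive cells using thresholds from 7.5 nM rapamycin and DMSO wells, after 24 h compound exposure of WT-Tsc2-rescued Tsc2-/-, p53-/- MEFs. PI cell count recorded for viability.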

[8] = Validation screen for small molecules that induce DNA re-replication in MCF 10A normal breast cells (AID 463097); note: nearly all actives have a fitted effect of over 60% in size
In short: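 Read-out is Hoechst total nuclear intensity by fluorescence scanning imager, flagging increased high-DNA-content nuclei. Compounds were incubated with MCF 10A cells for 48 hr (37 C, 5% CO2) before 40 min staining.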

[9] = molecular target: Ubiquitin carboxyl-terminal hydrolase 2 (Homo sapiens) (UniProt O75604); assay: qHTS Validation Assay for Inhibitors of Ubiquitin-specific Protease USP2a Using CHOP2 as the Reporter (AID 463106)
In short: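 USP2 core (10nM final) was preincubated with compound for 30min at RT in 20mM Tris-HCl pH 8.0, 2mM CaCl2, 2mM beta-mercaptoethanol, 0.05% CHAPS. Ub-CHOP2 and reporter substrate (25nM each) were added, and fluorescence (Ex 485/Em 531nm) was read after 60min.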

[10] = molecular target: DNA polymerase III PolC-type (Bacillus subtilis (strain 168)) (UniProt P13267); assay: qHTS Validation Assay for the Inhibitors of DNA Replication in Gram-Positive Bacteria (AID 485295);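 note: reconstituted holoenzyme with PolC plus beta clamp SSB and primase; PicoGreen fluorescence of double-stranded DNA made on primed circular M13 template; series mostly up to about 57 µM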
In short: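 Double-stranded DNA product detected by PicoGreen fluorescence after EDTA quench. Compound incubated with B. subtilis holoenzyme (PolC, beta subunit, SSB, primase) before substrate addition; primed replication of M13Gori with dNTPs and NTPs at room temperature; DMSO defines 0% inhibition.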

[11] = molecular target: Tumor susceptibility gene 101 protein (Homo sapiens) (UniProt Q99816); assay: qHTS Validation Assay for Iinhibitors of HIV-1 Budding by Blocking the Interaction of PTAP/TSG101 (AID 485342; calls by dose curve)
In short: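 Fluorescence polarization of 50 nM FITC-PTAP peptide bound to 10 uM Tsg101 binding domain was read after 20 min room-temperature incubation with compounds, in 10 mM HEPES pH 7.5, 0.15 M NaCl, 0.01% Tween 20.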

[12] = molecular target: ATP-dependent 6-phosphofructokinase (Trypanosoma brucei brucei) (UniProt O15648); assay: qHTS Validation Assay to Find Inhibitors of T. brucei phosphofructokinase (AID 485368); note: potency is the fitted concentration of half-maximal effect
In short: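 Steps: substrate mix (0.5 mM F6P, 0.1 mM ATP, MgCl2, TEA pH 8.0); compound; 1.25 nM T. brucei PFK; 45 min RT; ATP depletion 10 min; ADP-to-ATP detection 10 min; luminescence read; curve fitting and classification.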

[13] = Quantitative high throughput screen for delayed death inhibitors of the malarial parasite plastid, 96 hour incubation (AID 488745); note: series mostly up to about 29 µM; nearly all actives have a fitted effect of over 70% in size
In short: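 P. falciparum carrying an integrated firefly luciferase reporter, grown in erythrocytes (2% hematocrit, 0.1% parasitemia final) in RPMI 1640/0.5% Albumax, was exposed to compound for 96 h (two generations) at 37 C, 5% CO2. Luminescence decrease indicated growth inhibition.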

[14] = Quantitative high throughput screen for delayed death inhibitors of the malarial parasite plastid, 48 hour incubation (AID 488752); note: nearly all actives have a fitted effect of over 65% in size
In short: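 Erythrocytes infected with P. falciparum carrying an integrated firefly luciferase reporter (2% hematocrit, 0.1% parasitemia final) were exposed to compounds in RPMI 1640/0.5% Albumax for 48 h at 37 C, 5% CO2. Growth inhibition was scored as reduced luminescence.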

[15] = qHTS Validation Assay to Find Inhibitors of Chronic Active B-Cell Receptor Signaling (AID 485345; active = well fitted curve in the direction sought with a large enough effect in the main read-out, with a control signal flat, not every such curve was filed as active)
In short: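 TMD8 ABC-DLBCL cells with dox-inducible green luciferase–IκBα fusion and red native luciferase; compounds 46 uM–3 nM, 4 h at 37C with doxycycline in 0.5% FBS IMDM. Green/red ratio normalized to basal and 10 uM MG-132.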

[16] = molecular target: Beta-2 adrenergic receptor (Homo sapiens) (UniProt P07550); assay: qHTS validation assay of beta-arrestin-biased ligands of beta2-adrenergic receptor (AID 485366)
In short: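 Arrestin-recruitment (Tango) reporter: ligand-bound beta2-AR recruits beta-arrestin, releasing tTA, which upregulates luciferase. Titrations of up to 46 microM incubated 18 hr at 37 degrees C before luminescent readout.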

[17] = molecular target: RecQ-like DNA helicase BLM (Homo sapiens) (UniProt P54132); assay: qHTS Validation Assay for Inhibitors of Bloom's syndrome helicase (BLM) (AID 2364)
In short: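 BLM 50 nM in 25 mM Tris-HCl pH 8.0, 5 mM NaCl, 2 mM MgCl2, 1 mM DTT, 0.01% Tween-20, 2.5 ug/ml poly(dI-dC); 15 min cpd preinc, RT. Start: 200 nM forked DNA + 2 mM ATP (final). TAMRA read, 2 reads 2 h apart.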

[18] = qHTS Assay for Modulators of Human Peripheral Myelin Protein 22 (PMP22) Expression/Activity (AID 1967; active = well fitted curve in the direction sought with a large enough effect in the signal ratio; the % refers to the signal ratio)
In short: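 Readout is the corrected green/red luminescence ratio after 24 h compound exposure, normalised to untreated cells (0%). Engineered MSC80 mouse Schwann cells express green luciferase from the mouse Pmp22 promoter and red luciferase from EF-alpha as internal control.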

[19] = qHTS Assay for Identification of Small Molecule Inducers of Hypoxia Response (AID 2120; active = well fitted curve in the direction sought with a large enough effect in the signal ratio, with a control signal flat, not every such curve was filed as active; the % refers to the signal ratio)
In short: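 HRE-beta-lactamase reporter in CellSensor HRE-bla ME-180 cells, 2500 cells/well in Opti-MEM with 0.5% dialyzed FBS; compounds tested as titration series, 17 h at 37 degrees C. CCF4 substrate 2.5 h at room temperature; AC50 from 460/530 nm ratio.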

Measured: Potency

Ferritin light chain (Equus caballus), sequence (P02791 2-175 limits assumed): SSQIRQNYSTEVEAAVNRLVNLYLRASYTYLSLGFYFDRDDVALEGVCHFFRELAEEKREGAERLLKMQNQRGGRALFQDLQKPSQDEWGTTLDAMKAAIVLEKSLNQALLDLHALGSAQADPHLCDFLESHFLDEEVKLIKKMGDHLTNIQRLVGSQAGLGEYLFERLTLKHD
Beta-2 adrenergic receptor (Homo sapiens), sequence (P07550 whole entry, looked up): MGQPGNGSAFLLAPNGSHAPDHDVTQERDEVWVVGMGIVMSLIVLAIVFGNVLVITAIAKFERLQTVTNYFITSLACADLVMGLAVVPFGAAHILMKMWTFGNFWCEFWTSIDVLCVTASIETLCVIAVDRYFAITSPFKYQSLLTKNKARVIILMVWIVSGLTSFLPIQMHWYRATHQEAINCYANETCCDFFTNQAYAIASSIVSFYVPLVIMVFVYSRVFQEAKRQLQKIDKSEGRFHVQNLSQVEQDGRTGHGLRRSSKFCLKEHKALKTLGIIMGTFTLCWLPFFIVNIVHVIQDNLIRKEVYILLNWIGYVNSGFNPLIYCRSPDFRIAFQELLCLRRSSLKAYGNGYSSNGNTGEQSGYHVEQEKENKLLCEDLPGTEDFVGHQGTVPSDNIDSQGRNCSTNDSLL
DNA polymerase III PolC-type (Bacillus subtilis (strain 168)), sequence (P13267 whole entry, looked up): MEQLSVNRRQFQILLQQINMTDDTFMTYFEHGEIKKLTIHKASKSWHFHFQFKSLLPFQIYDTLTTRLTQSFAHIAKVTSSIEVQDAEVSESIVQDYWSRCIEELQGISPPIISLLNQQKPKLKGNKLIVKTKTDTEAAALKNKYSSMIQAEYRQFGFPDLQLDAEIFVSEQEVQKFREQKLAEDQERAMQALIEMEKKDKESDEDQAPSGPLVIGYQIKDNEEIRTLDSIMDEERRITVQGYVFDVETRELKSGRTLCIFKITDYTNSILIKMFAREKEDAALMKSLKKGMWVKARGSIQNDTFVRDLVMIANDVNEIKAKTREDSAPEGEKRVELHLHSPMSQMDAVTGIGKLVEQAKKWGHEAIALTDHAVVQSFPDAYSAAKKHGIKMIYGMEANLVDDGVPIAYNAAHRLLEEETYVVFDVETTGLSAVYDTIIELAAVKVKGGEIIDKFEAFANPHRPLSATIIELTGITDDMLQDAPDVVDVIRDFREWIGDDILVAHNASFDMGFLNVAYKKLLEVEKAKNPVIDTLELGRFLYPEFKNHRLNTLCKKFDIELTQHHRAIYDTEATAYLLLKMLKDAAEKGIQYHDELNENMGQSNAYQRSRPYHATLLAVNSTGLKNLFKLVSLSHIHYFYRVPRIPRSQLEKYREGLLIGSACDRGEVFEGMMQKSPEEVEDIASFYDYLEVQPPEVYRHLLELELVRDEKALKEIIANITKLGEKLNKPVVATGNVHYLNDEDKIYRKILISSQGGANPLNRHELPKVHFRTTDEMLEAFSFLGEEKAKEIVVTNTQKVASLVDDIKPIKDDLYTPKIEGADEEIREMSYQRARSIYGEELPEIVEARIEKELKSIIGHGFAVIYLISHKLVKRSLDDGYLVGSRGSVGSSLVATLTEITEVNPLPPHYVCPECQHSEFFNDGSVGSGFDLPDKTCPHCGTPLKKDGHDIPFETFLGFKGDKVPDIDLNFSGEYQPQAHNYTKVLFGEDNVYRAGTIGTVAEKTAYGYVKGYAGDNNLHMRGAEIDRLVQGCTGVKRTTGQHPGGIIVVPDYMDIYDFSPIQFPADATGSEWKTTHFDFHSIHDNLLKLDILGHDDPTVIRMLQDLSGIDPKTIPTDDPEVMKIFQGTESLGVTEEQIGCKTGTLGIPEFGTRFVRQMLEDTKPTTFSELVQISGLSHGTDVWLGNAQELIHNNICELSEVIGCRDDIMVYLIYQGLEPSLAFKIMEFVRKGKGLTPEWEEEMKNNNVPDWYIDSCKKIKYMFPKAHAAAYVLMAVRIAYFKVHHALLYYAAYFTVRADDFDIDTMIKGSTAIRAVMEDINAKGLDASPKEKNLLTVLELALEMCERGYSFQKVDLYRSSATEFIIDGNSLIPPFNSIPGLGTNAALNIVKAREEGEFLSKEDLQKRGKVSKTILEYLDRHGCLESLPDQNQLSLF
Ubiquitin carboxyl-terminal hydrolase 2 (Homo sapiens), sequence (O75604 whole entry, looked up): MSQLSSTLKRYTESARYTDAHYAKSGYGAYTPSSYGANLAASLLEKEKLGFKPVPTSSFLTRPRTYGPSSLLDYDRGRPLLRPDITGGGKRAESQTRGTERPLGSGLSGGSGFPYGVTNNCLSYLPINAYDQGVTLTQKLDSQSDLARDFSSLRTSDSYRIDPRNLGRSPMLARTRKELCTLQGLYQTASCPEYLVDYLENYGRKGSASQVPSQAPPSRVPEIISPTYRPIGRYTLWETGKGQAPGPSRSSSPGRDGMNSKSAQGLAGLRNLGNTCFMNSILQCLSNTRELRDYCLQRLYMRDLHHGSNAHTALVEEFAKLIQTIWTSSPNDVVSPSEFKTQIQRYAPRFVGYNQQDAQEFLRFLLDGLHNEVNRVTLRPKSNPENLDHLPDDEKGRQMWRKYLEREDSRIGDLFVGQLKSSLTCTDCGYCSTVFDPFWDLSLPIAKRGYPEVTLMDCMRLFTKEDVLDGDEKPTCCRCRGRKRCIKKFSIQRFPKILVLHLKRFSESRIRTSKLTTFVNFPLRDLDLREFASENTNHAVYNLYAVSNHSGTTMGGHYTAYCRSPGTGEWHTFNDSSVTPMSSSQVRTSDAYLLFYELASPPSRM
Tumor susceptibility gene 101 protein (Homo sapiens), sequence (Q99816 whole entry, looked up, the tested form may be a part): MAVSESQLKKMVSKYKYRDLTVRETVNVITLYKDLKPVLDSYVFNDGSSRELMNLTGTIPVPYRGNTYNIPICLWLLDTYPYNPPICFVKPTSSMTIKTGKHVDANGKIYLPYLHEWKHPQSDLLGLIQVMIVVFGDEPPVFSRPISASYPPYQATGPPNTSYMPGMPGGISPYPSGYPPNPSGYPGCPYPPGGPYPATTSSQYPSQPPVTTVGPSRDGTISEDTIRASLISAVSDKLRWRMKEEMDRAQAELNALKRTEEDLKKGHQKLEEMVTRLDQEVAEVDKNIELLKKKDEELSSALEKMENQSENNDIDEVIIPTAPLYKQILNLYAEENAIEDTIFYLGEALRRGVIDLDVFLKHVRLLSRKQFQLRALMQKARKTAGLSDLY
ATP-dependent DNA helicase Q1 (Homo sapiens), sequence (P46063 whole entry, looked up): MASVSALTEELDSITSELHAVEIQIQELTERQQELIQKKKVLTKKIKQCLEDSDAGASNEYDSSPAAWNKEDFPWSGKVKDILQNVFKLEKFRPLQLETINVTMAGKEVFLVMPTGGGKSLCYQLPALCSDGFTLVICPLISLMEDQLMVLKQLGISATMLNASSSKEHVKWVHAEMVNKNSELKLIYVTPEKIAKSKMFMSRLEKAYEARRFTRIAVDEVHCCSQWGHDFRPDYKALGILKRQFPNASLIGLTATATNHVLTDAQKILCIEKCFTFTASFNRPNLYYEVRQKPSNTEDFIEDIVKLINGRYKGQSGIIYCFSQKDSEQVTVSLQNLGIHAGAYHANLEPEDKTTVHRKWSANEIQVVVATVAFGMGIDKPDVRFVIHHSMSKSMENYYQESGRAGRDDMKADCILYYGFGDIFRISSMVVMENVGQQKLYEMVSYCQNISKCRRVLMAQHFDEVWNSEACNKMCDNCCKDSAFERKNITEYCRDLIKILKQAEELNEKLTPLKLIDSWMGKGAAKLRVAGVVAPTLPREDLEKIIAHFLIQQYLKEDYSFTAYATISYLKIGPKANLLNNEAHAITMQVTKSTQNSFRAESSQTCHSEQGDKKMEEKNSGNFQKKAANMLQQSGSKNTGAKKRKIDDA
ATP-dependent 6-phosphofructokinase (Trypanosoma brucei brucei), sequence (O15648 whole entry, looked up): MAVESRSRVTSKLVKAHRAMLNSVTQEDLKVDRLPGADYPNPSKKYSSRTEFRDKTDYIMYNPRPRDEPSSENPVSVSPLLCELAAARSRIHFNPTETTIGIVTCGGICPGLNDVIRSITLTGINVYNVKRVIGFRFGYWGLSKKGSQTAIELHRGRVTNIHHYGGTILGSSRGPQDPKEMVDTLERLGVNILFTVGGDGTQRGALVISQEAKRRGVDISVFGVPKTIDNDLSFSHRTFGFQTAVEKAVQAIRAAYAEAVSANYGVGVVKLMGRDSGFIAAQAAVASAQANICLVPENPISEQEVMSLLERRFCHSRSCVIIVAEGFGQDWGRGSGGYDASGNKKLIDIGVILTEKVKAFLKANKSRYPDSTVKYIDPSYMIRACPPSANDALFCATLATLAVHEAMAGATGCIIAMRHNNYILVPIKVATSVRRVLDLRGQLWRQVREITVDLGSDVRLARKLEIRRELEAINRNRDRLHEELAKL

COc1ccccc1OCC(O)CN1CCN(CC(=O)Nc2c(C)cccc2C)CC1 (centres undefined)
not listed: [15] | [16] | [17] | [18] | [19]
inactive: all other assays above

CCc1cccc2c3c([nH]c12)C(CC)(CC(=O)O)OCC3 (centres undefined)
not listed: [8] | [12] | [17] | [18] | [19]
inactive: all other assays above

COC(=O)Nc1nc2ccc(C(=O)c3cccs3)cc2[nH]1
inactive: [2] | [3] | [5] | [6] | [9] | [10] | [11] | [16]

COc1cc2nc(N(C)CCCNC(=O)C3CCCO3)nc(N)c2cc1OC (centres undefined)
inactive: [4] | [5] | [6] | [7] | [9] | [10] | [11] | [15]

Cc1ccccc1N1C(=O)c2cc(S(N)(=O)=O)c(Cl)cc2NC1C (centres undefined)
not listed: [7] | [8] | [16] | [17] | [18] | [19]
inactive: all other assays above

C[C@](N)(Cc1ccc(O)c(O)c1)C(=O)O
active: [12] 9.53 µM
inactive: [1] | [2] | [3] | [9] | [10] | [11] | [15] | [16] | [13] | [14]

CC(C)NCC(O)c1ccc(O)c(O)c1 (centres undefined)
not listed: [1] | [6] | [7] | [8] | [12] | [16] | [18] | [19]
inactive: all other assays above

CN1CCN(C2=Nc3cc(Cl)ccc3Nc3ccccc32)CC1
not listed: [1] | [13] | [14] | [17] | [18] | [19]
inactive: all other assays above

CC#C[C@]1(O)CC[C@H]2[C@@H]3CCC4=CC(=O)CCC4=C3[C@@H](c3ccc(N(C)C)cc3)C[C@@]21C
active: [6] 11.7 µM
inactive: [4] | [5] | [9] | [10] | [11]

Clc1ccc2nsnc2c1NC1=NCCN1
inactive: [4] | [5] | [6] | [9] | [10] | [11] | [15]

CS(=O)(=O)Nc1ccc([N+](=O)[O-])cc1Oc1ccccc1
not listed: [12] | [16] | [17] | [18] | [19]
inactive: all other assays above

NC(CO)C(=O)NNCc1ccc(O)c(O)c1O (centres undefined)
not listed: [2] | [6] | [7] | [8] | [12] | [18] | [19]
inactive: all other assays above

Cc1cc(C(C)(C)C)cc(C)c1CC1=NCCN1
not listed: [1] | [2] | [7] | [16] | [17] | [18] | [19]
inactive: all other assays above

COc1cc2c(c(OC)c1OC)-c1ccc(OC)c(=O)cc1[C@@H](NC(C)=O)CC2
not listed: [1] | [2] | [8] | [12] | [15]
inactive: all other assays above

CC(C)C(=O)Nc1ccc([N+](=O)[O-])c(C(F)(F)F)c1
not listed: [1] | [2] | [7] | [18] | [19]
inactive: all other assays above

CCN1CCCC1CNC(=O)c1cc(S(=O)(=O)CC)c(N)cc1OC (centres undefined)
inactive: [4] | [5] | [6] | [7] | [9] | [10] | [11] | [15] | [12]

Cc1cn([C@H]2C[C@H](N=[N+]=[N-])[C@@H](CO)O2)c(=O)[nH]c1=O
inactive: [4] | [5] | [6] | [7] | [9] | [10] | [11] | [15] | [16]
